Article PMC12864922, “TDP-43 directly inhibits mRNA accumulation in neurites through modulation of mRNA stability”
In all, about 9,900 sequences were measured (“r (bound/input frequency ratio)”: median about 0.7, highest 2% from about 6.5 on). This excerpt belongs to a sample that is enriched for the highest values.

B1: ENSMUSG00000043670.236|Diras1|111:115;221:233;244:250 (ssRNA)
RNA: GGGAGUUCUACAGUCCGACGAUCGCUUCGAUAUCCGCAUGCUAUUUUCAGGGGUGGGUGACACAGGCCUGUCUGAUGAGCACCAGGUCUGUUCCAGGCUGUGGCAAGCUGGCUCCUGGCUCAGAAGUGACAAAGCUGCAGUACAGAGGCCUCACACACAGGUCAUCACCUCACAGUGGCUACAGACCAGGCUGUGGCCUGAGUGAGCUGGAACCUCUGGGGUGGGGACGAGAAAGAGAGAGGGAGAGAGAGGGGGGAGAGUGACACACACACACACAAGGGGGAGACACACACGGGGAAGAGUCUCUUGCGGUCGCACUAGUGUGGAAUUCUCGGGUGUCAAGG
B2: ENSMUSG00000043670.237|Diras1|105:109;215:227;238:244 (ssRNA)
RNA: GGGAGUUCUACAGUCCGACGAUCGCUUCGAUAUCCGCAUGCUAGGGGUGGGUGACACAGGCCUGUCUGAUGAGCACCAGGUCUGUUCCAGGCUGUGGCAAGCUGGCUCCUGGCUCAGAAGUGACAAAGCUGCAGUACAGAGGCCUCACACACAGGUCAUCACCUCACAGUGGCUACAGACCAGGCUGUGGCCUGAGUGAGCUGGAACCUCUGGGGUGGGGACGAGAAAGAGAGAGGGAGAGAGAGGGGGGAGAGUGACACACACACACACAAGGGGGAGACACACACGGGGAAGAGUGAGAGACUCUUGCGGUCGCACUAGUGUGGAAUUCUCGGGUGUCAAGG
B3: ENSMUSG00000043670.241|Diras1|81:85;191:203;214:220;245:253 (ssRNA)
RNA: GGGAGUUCUACAGUCCGACGAUCGCUUCGAUAUCCGCAUGCUAGAUGAGCACCAGGUCUGUUCCAGGCUGUGGCAAGCUGGCUCCUGGCUCAGAAGUGACAAAGCUGCAGUACAGAGGCCUCACACACAGGUCAUCACCUCACAGUGGCUACAGACCAGGCUGUGGCCUGAGUGAGCUGGAACCUCUGGGGUGGGGACGAGAAAGAGAGAGGGAGAGAGAGGGGGGAGAGUGACACACACACACACAAGGGGGAGACACACACGGGGAAGAGUGAGAGAGAUAGAGUCAUACACACAGAGGGACUCUUGCGGUCGCACUAGUGUGGAAUUCUCGGGUGUCAAGG
B4: ENSMUSG00000043670.238|Diras1|99:103;209:221;232:238 (ssRNA)
RNA: GGGAGUUCUACAGUCCGACGAUCGCUUCGAUAUCCGCAUGCUAGGUGACACAGGCCUGUCUGAUGAGCACCAGGUCUGUUCCAGGCUGUGGCAAGCUGGCUCCUGGCUCAGAAGUGACAAAGCUGCAGUACAGAGGCCUCACACACAGGUCAUCACCUCACAGUGGCUACAGACCAGGCUGUGGCCUGAGUGAGCUGGAACCUCUGGGGUGGGGACGAGAAAGAGAGAGGGAGAGAGAGGGGGGAGAGUGACACACACACACACAAGGGGGAGACACACACGGGGAAGAGUGAGAGAGAUAGACUCUUGCGGUCGCACUAGUGUGGAAUUCUCGGGUGUCAAGG
B5: ENSMUSG00000043670.234|Diras1 (ssRNA)
RNA: GGGAGUUCUACAGUCCGACGAUCGCUUCGAUAUCCGCAUGCUAUAUGGCUCUGUGUUUUCAGGGGUGGGUGACACAGGCCUGUCUGAUGAGCACCAGGUCUGUUCCAGGCUGUGGCAAGCUGGCUCCUGGCUCAGAAGUGACAAAGCUGCAGUACAGAGGCCUCAGUGUGAGGUCAUCACCUCACAGUGGCUACAGACCAGGCUGUGGCCUGAGUGAGCUGGAACCUCUGGGGUGGGGACGAGAAAGAGAGAGGGAGAGAGAGGGGGGAGAGUGAGUGUGUGUGUGUGAAGGGGGAGAGUGUGCUCUUGCGGUCGCACUAGUGUGGAAUUCUCGGGUGUCAAGG
B6: ENSMUSG00000043670.233|Diras1 (ssRNA)
RNA: GGGAGUUCUACAGUCCGACGAUCGCUUCGAUAUCCGCAUGCUAUGUCUGUAUGGCUCUGUGUUUUCAGGGGUGGGUGACACAGGCCUGUCUGAUGAGCACCAGGUCUGUUCCAGGCUGUGGCAAGCUGGCUCCUGGCUCAGAAGUGACAAAGCUGCAGUACAGAGGCCUCAGUGUGAGGUCAUCACCUCACAGUGGCUACAGACCAGGCUGUGGCCUGAGUGAGCUGGAACCUCUGGGGUGGGGACGAGAAAGAGAGAGGGAGAGAGAGGGGGGAGAGUGAGUGUGUGUGUGUGAAGGGGGAGCUCUUGCGGUCGCACUAGUGUGGAAUUCUCGGGUGUCAAGG
B7: ENSMUSG00000043670.240|Diras1|87:91;197:209;220:226;251:259 (ssRNA)
RNA: GGGAGUUCUACAGUCCGACGAUCGCUUCGAUAUCCGCAUGCUACUGUCUGAUGAGCACCAGGUCUGUUCCAGGCUGUGGCAAGCUGGCUCCUGGCUCAGAAGUGACAAAGCUGCAGUACAGAGGCCUCACACACAGGUCAUCACCUCACAGUGGCUACAGACCAGGCUGUGGCCUGAGUGAGCUGGAACCUCUGGGGUGGGGACGAGAAAGAGAGAGGGAGAGAGAGGGGGGAGAGUGACACACACACACACAAGGGGGAGACACACACGGGGAAGAGUGAGAGAGAUAGAGUCAUACACACACUCUUGCGGUCGCACUAGUGUGGAAUUCUCGGGUGUCAAGG
B8: ENSMUSG00000043670.232|Diras1 (ssRNA)
RNA: GGGAGUUCUACAGUCCGACGAUCGCUUCGAUAUCCGCAUGCUAGUGGUGUGUCUGUAUGGCUCUGUGUUUUCAGGGGUGGGUGACACAGGCCUGUCUGAUGAGCACCAGGUCUGUUCCAGGCUGUGGCAAGCUGGCUCCUGGCUCAGAAGUGACAAAGCUGCAGUACAGAGGCCUCAGUGUGAGGUCAUCACCUCACAGUGGCUACAGACCAGGCUGUGGCCUGAGUGAGCUGGAACCUCUGGGGUGGGGACGAGAAAGAGAGAGGGAGAGAGAGGGGGGAGAGUGAGUGUGUGUGUGUGAAGCUCUUGCGGUCGCACUAGUGUGGAAUUCUCGGGUGUCAAGG

The binders below were run against TDP-43 (Homo sapiens, UniProt Q13148 1-414) (assay: RNA Bind-n-Seq with designed 260-mer pool; 25 mM Tris-HCl, 150 mM KCl, 3 mM MgCl2, BSA (printed 500 mg/mL), 20 units/mL SUPERase IN; pH not stated; 500 nM RNA pool, 1 h, 4 C; TDP-43 5, 50, 500 nM; high values mean tight binding). Details: protein: recombinant; tags: SBP (GST cleaved off with PreScission; pGEX-GST-SBP).
TDP-43, sequence (Q13148 whole entry): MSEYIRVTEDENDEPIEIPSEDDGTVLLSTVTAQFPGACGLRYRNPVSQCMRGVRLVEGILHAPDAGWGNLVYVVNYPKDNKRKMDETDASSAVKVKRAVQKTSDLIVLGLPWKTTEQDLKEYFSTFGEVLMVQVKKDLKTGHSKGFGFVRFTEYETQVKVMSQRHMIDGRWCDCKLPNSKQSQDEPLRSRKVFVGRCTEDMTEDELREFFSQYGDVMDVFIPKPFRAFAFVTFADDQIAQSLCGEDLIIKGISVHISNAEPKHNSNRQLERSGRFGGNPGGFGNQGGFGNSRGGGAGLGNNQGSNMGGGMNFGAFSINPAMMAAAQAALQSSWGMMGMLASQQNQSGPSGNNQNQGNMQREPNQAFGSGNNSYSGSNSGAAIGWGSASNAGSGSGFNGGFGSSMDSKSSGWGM
Procedure, shortened: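 An in vitro-transcribed pool of 260-nt 3′ UTR oligos (500 nM) was incubated for 1 h at 4 °C with recombinant SBP-tagged TDP-43 at 5, 50 or 500 nM held on streptavidin beads. The buffer contained 25 mM Tris-HCl, 150 mM KCl, 3 mM MgCl2, BSA and SUPERase IN. Biotin-eluted bound RNA was sequenced, and binding, R, is each oligo's normalized read abundance in the bound sample over that in input.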

Binder	binding signal
B1	3.82 R (bound/input frequency ratio)
B2	9.04 R (bound/input frequency ratio)
B3	4.89 R (bound/input frequency ratio)
B4	4.05 R (bound/input frequency ratio)
B5	6.5 R (bound/input frequency ratio)
B6	7.61 R (bound/input frequency ratio)
B7	3.45 R (bound/input frequency ratio)
B8	6.45 R (bound/input frequency ratio)
